Test results taken from ChEMBL document CHEMBL2218924, “A broad activity screen in support of a chemogenomic map for kinase signalling research and drug discovery” (Biochem J, 2013).

How the values were obtained:
[1] = target: T1, Aurora kinase C (Homo sapiens) (UniProt Q9UQB9); conditions: at 1 µM
T1 sequence (whole entry): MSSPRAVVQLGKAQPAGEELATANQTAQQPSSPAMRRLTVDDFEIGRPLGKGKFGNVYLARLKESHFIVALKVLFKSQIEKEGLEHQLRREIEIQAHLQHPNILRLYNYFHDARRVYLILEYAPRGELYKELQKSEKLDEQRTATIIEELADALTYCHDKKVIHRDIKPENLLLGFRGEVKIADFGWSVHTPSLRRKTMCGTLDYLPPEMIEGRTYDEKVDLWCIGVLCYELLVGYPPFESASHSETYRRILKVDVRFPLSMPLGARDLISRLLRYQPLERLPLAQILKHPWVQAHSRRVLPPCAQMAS

[2] = target: T1, Aurora kinase C (Homo sapiens); conditions: at 10 µM
[3] = target: Tyrosine-protein kinase receptor UFO (Homo sapiens) (UniProt P30530); conditions: at 1 µM
Tyrosine-protein kinase receptor UFO (Homo sapiens), sequence (P30530 whole entry): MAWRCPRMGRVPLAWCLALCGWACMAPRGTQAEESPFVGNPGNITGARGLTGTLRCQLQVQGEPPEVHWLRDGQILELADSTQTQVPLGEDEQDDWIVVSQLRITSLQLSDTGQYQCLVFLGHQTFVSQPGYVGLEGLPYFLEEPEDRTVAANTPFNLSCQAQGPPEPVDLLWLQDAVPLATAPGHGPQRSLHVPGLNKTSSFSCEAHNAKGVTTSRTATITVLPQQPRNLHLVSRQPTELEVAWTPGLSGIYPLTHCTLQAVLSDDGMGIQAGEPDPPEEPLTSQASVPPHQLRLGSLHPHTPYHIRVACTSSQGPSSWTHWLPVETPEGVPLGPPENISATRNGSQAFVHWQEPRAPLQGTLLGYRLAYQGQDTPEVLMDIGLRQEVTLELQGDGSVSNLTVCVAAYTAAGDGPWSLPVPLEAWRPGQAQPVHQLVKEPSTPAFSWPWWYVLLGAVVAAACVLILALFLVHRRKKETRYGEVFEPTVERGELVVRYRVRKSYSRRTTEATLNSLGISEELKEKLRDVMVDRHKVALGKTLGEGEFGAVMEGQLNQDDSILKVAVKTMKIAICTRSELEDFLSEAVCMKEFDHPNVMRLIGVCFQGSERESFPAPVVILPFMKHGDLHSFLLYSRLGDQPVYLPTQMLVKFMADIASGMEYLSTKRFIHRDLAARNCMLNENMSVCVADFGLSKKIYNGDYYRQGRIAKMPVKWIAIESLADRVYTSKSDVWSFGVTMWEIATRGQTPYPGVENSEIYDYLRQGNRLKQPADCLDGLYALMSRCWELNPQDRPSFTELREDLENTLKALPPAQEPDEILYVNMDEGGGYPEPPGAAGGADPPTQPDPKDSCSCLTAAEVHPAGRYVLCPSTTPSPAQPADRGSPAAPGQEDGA

[4] = target: Tyrosine-protein kinase receptor UFO (Homo sapiens) (UniProt P30530); conditions: at 10 µM
[5] = target: Protein-tyrosine kinase 6 (Homo sapiens) (UniProt Q13882); conditions: at 1 µM
Protein-tyrosine kinase 6 (Homo sapiens), sequence (Q13882 whole entry, looked up): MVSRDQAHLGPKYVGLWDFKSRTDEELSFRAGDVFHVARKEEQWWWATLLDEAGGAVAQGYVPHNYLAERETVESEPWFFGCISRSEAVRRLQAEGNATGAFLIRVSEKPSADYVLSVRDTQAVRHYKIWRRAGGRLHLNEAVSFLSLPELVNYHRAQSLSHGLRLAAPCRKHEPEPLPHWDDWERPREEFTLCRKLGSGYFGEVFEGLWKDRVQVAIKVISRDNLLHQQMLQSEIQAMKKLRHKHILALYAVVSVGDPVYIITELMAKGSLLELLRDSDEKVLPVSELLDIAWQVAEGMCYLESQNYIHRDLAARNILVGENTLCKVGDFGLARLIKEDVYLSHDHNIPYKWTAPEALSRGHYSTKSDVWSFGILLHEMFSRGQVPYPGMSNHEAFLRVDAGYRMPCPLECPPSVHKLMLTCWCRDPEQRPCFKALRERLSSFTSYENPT

[6] = target: Protein-tyrosine kinase 6 (Homo sapiens) (UniProt Q13882); conditions: at 10 µM
[7] = target: Tyrosine-protein kinase BTK (Homo sapiens) (UniProt Q06187); conditions: at 1 µM
Tyrosine-protein kinase BTK (Homo sapiens), sequence (Q06187 whole entry): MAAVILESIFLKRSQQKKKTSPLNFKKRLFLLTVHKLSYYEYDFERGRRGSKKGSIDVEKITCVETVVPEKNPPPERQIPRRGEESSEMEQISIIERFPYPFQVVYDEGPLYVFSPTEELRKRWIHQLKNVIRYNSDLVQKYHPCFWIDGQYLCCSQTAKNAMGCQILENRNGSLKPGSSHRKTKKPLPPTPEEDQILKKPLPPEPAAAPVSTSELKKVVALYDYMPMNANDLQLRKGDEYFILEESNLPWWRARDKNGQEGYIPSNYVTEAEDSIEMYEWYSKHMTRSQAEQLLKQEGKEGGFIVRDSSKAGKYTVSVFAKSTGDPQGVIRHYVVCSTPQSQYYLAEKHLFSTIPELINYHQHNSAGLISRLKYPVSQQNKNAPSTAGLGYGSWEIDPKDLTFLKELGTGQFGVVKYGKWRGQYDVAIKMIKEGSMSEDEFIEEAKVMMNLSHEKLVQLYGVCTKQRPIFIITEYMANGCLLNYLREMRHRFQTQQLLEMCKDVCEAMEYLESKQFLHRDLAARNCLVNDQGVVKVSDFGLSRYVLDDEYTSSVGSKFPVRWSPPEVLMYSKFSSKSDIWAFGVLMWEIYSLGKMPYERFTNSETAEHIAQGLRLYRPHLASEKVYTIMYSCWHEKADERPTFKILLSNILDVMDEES

[8] = target: Tyrosine-protein kinase BTK (Homo sapiens) (UniProt Q06187); conditions: at 10 µM
[9] = target: Tyrosine-protein kinase Blk (Homo sapiens) (UniProt P51451); conditions: at 1 µM
Tyrosine-protein kinase Blk (Homo sapiens), sequence (P51451 2-505 limits assumed): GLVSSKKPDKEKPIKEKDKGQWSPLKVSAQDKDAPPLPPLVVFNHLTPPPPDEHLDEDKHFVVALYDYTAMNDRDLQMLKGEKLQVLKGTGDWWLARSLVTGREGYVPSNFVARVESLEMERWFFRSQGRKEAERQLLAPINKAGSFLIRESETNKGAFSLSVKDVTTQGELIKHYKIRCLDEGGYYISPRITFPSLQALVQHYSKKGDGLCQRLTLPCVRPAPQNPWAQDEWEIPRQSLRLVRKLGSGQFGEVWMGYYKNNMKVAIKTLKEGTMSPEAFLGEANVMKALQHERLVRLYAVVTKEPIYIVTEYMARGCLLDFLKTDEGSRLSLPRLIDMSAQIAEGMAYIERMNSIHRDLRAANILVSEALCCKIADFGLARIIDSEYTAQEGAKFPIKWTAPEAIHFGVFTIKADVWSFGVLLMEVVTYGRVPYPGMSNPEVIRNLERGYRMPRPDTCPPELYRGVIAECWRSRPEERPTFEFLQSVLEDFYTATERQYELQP

[10] = target: Tyrosine-protein kinase Blk (Homo sapiens) (UniProt P51451); conditions: at 10 µM

SMILES	residual activity [1] [%]	residual activity [2] [%]	residual activity [3] [%]	residual activity [4] [%]	residual activity [5] [%]	residual activity [6] [%]	residual activity [7] [%]	residual activity [8] [%]	residual activity [9] [%]	residual activity [10] [%]
CO[C@H]1C[C@@H]2CC[C@@H](C)[C@@](O)(O2)C(=O)C(=O)N2CCCC[C@H]2C(=O)O[C@H]([C@H](C)C[C@@H]2CC[C@@H](O)[C@H](OC)C2)CC(=O)[C@H](C)/C=C(\C)[C@@H](O)[C@@H](OC)C(=O)[C@H](C)C[C@H](C)/C=C/C=C/C=C/1C	79	69	89	84	101	102	91	106	90	82
COc1ccc(CNc2nc(N(CCO)CCO)nc3c2ncn3C(C)C)cc1	75	85	92	75	104	101	88	86	96	83
c1ccc(-c2n[nH]c3c2oc2ccccc23)cc1	–	–	81	73	–	–	–	–	98	49
Nc1n[nH]c2nnc(-c3c(-c4ccccc4)nn4ccccc34)cc12	83	66	98	84	95	78	86	47	100	63
Cc1cccc(-c2[nH]c(C(C)(C)C)nc2-c2ccc3c(c2)OCO3)n1	–	82	87	81	–	102	–	–	–	106
N#Cc1cnc2cnc(NCc3cccnc3)cc2c1Nc1ccc(F)c(Cl)c1	71	54	19	22	–	–	70	58	4	3
CO[C@H]1[C@@H](OC)C[C@H](C)[C@@H](OC)C2=CC(=O)C=C(NC(=O)/C(C)=C/C=C/[C@H](OC)[C@@H](OC(N)=O)/C(C)=C/[C@@H]1C)C2=O	76	90	104	77	109	106	83	101	90	78
CC#CC(=O)Nc1cc2c(Nc3ccc(F)c(Cl)c3)ncnc2cn1	99	73	82	74	99	97	47	16	82	49
COc1cc2ncnc(Nc3ccc(NC(=O)c4ccccc4)cc3)c2cc1OC	44	4	99	40	35	10	90	68	20	2
CNc1cc2c(Nc3cccc(Br)c3)ncnc2cn1	85	64	75	69	69	53	98	83	103	65
O=Nc1c(-c2c(O)[nH]c3ccccc23)[nH]c2ccccc12	61	49	17	8	91	23	31	4	11	0
COc1cc2ncc(-c3ccccc3)nc2cc1OC	–	–	96	84	–	–	–	–	–	–
COc1cc2ncnc(Nc3ccc(Oc4ccccc4)cc3)c2cc1OC	59	59	54	25	7	4	15	2	0	0
Cn1nc2c3c(cccc31)C(=O)c1ccccc1-2	72	58	90	63	103	–	94	76	111	91
COc1cccc(-c2cc(=O)c3ccccc3o2)c1N	99	94	119	111	105	105	94	100	114	103
